Test results: PubChem BioAssay (EPA / NIEHS)
A structure can be active in one record and inactive in another. Calls of active or inactive are those of the source. The calls were made as follows: active = hit-call score of the fitted dose curve at least 0.9, where 1 is the maximum; inactive = score below 0.9.

Assays:
[1] = APR_HepG2_P-H2AX_72hr: Apredica 72-hour HepG2 Assay for H2AX Phosphorylation (AID 2282916); conditions: imaging, actives raise or lower the signal;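 also: phospho-histone H2A.x immunostain intensity per cell marking DNA damage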
In short: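 HepG2; cpd 0.39–200 uM ×10 conc, duplicates; 0.5% DMSO; 72 hr. Fix 3.7% formaldehyde 30 min RT, 0.5% Triton X-100 10 min. Anti-phospho-H2A.x 1:200 + Hoechst 2 ug/mL, 60 min RT; ArrayScan imaging.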

[2] = APR_HepG2_MitoMembPot_72hr: Apredica 72-hour HepG2 Assay for Mitochondrial Membrane Potential (AID 2282917); conditions: imaging, actives raise or lower the signal
In short: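 Membrane potential read by MitoTracker Red CMXRos (250 nM, 30 min, pre-fixation) fluorescence imaging of HepG2 after 72 hr exposure. Ten concentrations, 0.39–200 uM, duplicate wells, 0.5% DMSO; fitted in both directions against DMSO baseline.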

[3] = APR_HepG2_MitoticArrest_72hr: Apredica 72-hour HepG2 Assay for Mitotic Arrest (AID 2282918); conditions: high-content imaging, actives raise or lower the signal
In short: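 Read-out is phospho-histone H3 immunofluorescence with Hoechst nuclear segmentation, imaged at 20x. Human HepG2 liver cells received ten concentrations (0.39–200 uM, final DMSO 0.5% v/v) for 72 hr before fixation. Gain or loss of signal was fitted relative to DMSO.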

[4] = APR_HepG2_MicrotubuleCSK_72hr: Apredica 72-hour HepG2 Assay for Microtubule CSK Stabilty (AID 2282919); conditions: HepG2 microtubule cytoskeleton, high-content imaging, actives raise or lower the signal
In short: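 Read-out is tubulin fluorescence intensity from high-content imaging of HepG2 cells, with nuclei identified by Hoechst 33342. Treatment lasts 72 h at 0.39–200 uM, and curves are fitted bidirectionally against the DMSO negative control.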

[5] = APR_HepG2_P-H2AX_24hr: Apredica 24-hour HepG2 Assay for H2AX Phosphorylation (AID 2282920); conditions: high-content imaging, actives raise or lower the signal
In short: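 HepG2, 24 hr, cpd 0.39–200 uM (10 conc, duplicate), DMSO 0.5% v/v final. Fix 3.7% formaldehyde, Triton X-100 permeabilize, anti-phospho-H2A.x 1:200 + Hoechst 2 ug/mL. Imaged, bidirectional fit vs DMSO.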

[6] = APR_HepG2_StressKinase_72hr: Apredica 72-hour HepG2 Assay for Stress Kinase (AID 2282921); conditions: HepG2 stress kinase (phospho-c-Jun) imaging, actives raise or lower the signal
In short: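 Dose 0.39–200 uM (10 pts, duplicate), 0.5% DMSO; 72 h; fix 3.7% formaldehyde 30 min RT; Triton permeabilize; anti-phospho-c-Jun/Cy3 + Hoechst 60 min RT; image 20x; fit gain/loss vs DMSO.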

[7] = APR_HepG2_StressKinase_24hr: Apredica 24-hour HepG2 Assay for Stress Kinase (AID 2282922); conditions: HepG2 stress kinase (phospho-c-Jun) imaging, actives raise or lower the signal
In short: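 HepG2, 24 hr dosing, 0.39–200 uM in duplicate, 0.5% DMSO; formaldehyde fix (3.7%), 0.5% Triton X-100; anti-phospho-c-Jun + Cy3 secondary, Hoechst counterstain; ArrayScan imaging; bidirectional curve fit vs DMSO baseline.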

[8] = APR_HepG2_p53Act_72hr: Apredica 72-hour HepG2 Assay for p53 Activation (AID 2282923); conditions: high-content imaging, actives raise or lower the signal;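 also: average cellular p53 protein immunofluorescence intensity in HepG2 cells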
In short: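 10-pt conc. 0.39–200 uM, duplicate, 0.5% DMSO; 72 hr exposure; 3.7% formaldehyde fix, 0.5% Triton perm; sheep anti-p53/Cy5 + Hoechst; ArrayScan 20x, 6 images/well; gain/loss fit vs DMSO.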

[9] = APR_HepG2_MitoMass_72hr: Apredica 72-hour HepG2 Assay for Mitochondrial Mass (AID 2282924); conditions: high-content imaging, actives raise or lower the signal;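 also: MitoTracker Red CMXRos stain intensity per cell imaged as mitochondrial mass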
In short: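 HepG2, 72 hr cmpd, 10 conc 0.39–200 uM in dup, DMSO 0.5% v/v. MitoTracker Red CMXRos 250 nM 30 min pre-fix; formaldehyde 3.7% fix 30 min RT. HCS imaging, gain/loss fit vs DMSO.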

[10] = APR_HepG2_NuclearSize_72hr: Apredica 72-hour HepG2 Assay for Nuclear Size (AID 2282925); conditions: high-content imaging, actives raise or lower the signal
In short: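 HepG2; cpd 0.39–200 uM, 10 conc, duplicate; 72 h; DMSO 0.5% v/v; fix 3.7% formaldehyde 30 min RT; Triton permeabilization; Hoechst 2 ug/mL; HCS imaging 20x; nuclear diameter; gain/loss fit vs DMSO.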

[11] = ATG_CRE_CIS: Attagene CIS-FACTORIAL HepG2 Assay for human cAMP Responsive Element (CRE) binding protein 3 (AID 2282926); conditions: HepG2 CRE cis-reporter, Attagene multiplexed mRNA; actives raise or lower the signal
In short: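 Human liver HepG2, transient MRTU transfection, 24 h compound exposure. Total RNA → oligo(dT) RT → PCR → 6-FAM primer extension → HpaI cut → CE. Activity called both directions vs DMSO.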

[12] = molecular target: CCAAT/enhancer-binding protein beta (Homo sapiens) (UniProt P17676); test: ATG_C_EBP_CIS: Attagene CIS-FACTORIAL HepG2 Assay for human CCAAT/Enhancer Binding Protein (C/EBP) beta (AID 2282927); conditions: HepG2 Attagene cis-factorial transcription factor reporter; actives raise or lower the signal
In short: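 Endogenous transcription factor activity in human liver HepG2 cells is inferred from induction of a CEBPB-linked reporter mRNA. Exposure lasts 24 h; activity is fitted in both directions relative to DMSO.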

[13] = ATG_CMV_CIS: Attagene CIS-FACTORIAL HepG2 Assay for human CMV (Internal Marker) (AID 2282928); conditions: HepG2 CMV promoter reporter, transcription factor profiling; actives raise or lower the signal;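 also: endpoint acts as a background internal control marker rather than a target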
In short: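 CMV internal-marker background readout in transiently transfected HepG2 cells bearing cis-regulated reporter units. Reporter mRNA is measured 24 h after dosing by RT-PCR and capillary electrophoresis, with bidirectional fitting against DMSO.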

[14] = molecular target: Aryl hydrocarbon receptor (Homo sapiens) (UniProt P35869); test: ATG_Ahr_CIS: Attagene CIS-FACTORIAL HepG2 Assay for human Aryl Hydrocarbon Receptor (Ahr) (AID 2282930); conditions: HepG2 AhR cis-factorial reporter transcription; actives raise or lower the signal
In short: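 Transient MRTU transfection of HepG2 → 24 h compound exposure → total RNA, oligo(dT) RT → PCR, 6-FAM extension, HpaI cut → CE fluorescence. DMSO = baseline; bidirectional curve fit.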

[15] = ATG_AP_1_CIS: Attagene CIS-FACTORIAL HepG2 Assay for human Activator Protein 1 (AP-1) (AID 2282931); conditions: HepG2 Attagene cis-factorial AP-1 reporter mRNA; actives raise or lower the signal
In short: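 Readout is reporter transcript level from endogenous transcription factor activity, quantified by RT-PCR with fluorescent primer extension and capillary electrophoresis. Transiently transfected HepG2 cells, 24 h exposure. Curves fitted both directions versus DMSO.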

[16] = ATG_AP_2_CIS: Attagene CIS-FACTORIAL HepG2 Assay for human Activator Protein 2 (AP-2) (AID 2282932); conditions: HepG2 AP-2 cis-reporter, Attagene transcription factor profiling; actives raise or lower the signal
In short: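 HepG2, transient MRTU transfection, cis-regulated reporters; 24 h compound exposure; RNA isolated, RT-PCR, 6-FAM labelling, HpaI digest, CE fluorescence. DMSO = negative control/baseline, bidirectional fit.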

[17] = ATG_BRE_CIS: Attagene CIS-FACTORIAL HepG2 Assay for human Bone Morphogenetic Protein (BMP) Response Element (BRE) (AID 2282933); conditions: HepG2 BMP response element reporter, Attagene transcription factor profiling; actives raise or lower the signal
In short: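 Transient MRTU transfection of human HepG2 liver cells; 24 h compound treatment; total RNA isolated, reverse-transcribed, PCR-amplified, 6-FAM labelled, HpaI-cut, capillary electrophoresis. DMSO = negative control/baseline, bidirectional fit.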

[18] = molecular target: Retinoic acid receptor alpha (Homo sapiens) (UniProt P10276); test: ATG_DR5_RAR_CIS: Attagene CIS-FACTORIAL HepG2 Assay for human Retinoic Acid Receptor Alpha (RARE), DR5 submotif (AID 2282934); conditions: HepG2 Attagene cis-factorial RARE DR5 reporter, mRNA; actives raise or lower the signal;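 as to AC50: reporter responds to endogenous RAR alpha beta and gamma in HepG2 not RARA alone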
In short: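 Transient MRTU transfection of HepG2; 24 h compound treatment; TriZol RNA, oligo(dT) RT, PCR, FAM labelling, capillary electrophoresis. Bidirectional fit vs DMSO. Endogenous TF activity at DR5 RARE.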

[19] = molecular target: Transcription factor E2F1 (Homo sapiens) (UniProt Q01094); test: ATG_E2F_CIS: Attagene CIS-FACTORIAL HepG2 Assay for human E2F Transcription Factor 1 (AID 2282935); conditions: HepG2 Attagene cis-reporter, E2F reporter RNA transcripts; actives raise or lower the signal
In short: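 Cis-element reporter mRNA induction in transiently transfected HepG2, 24 h exposure. Activity fitted in both directions relative to DMSO negative control.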

[20] = ATG_DR4_LXR_CIS: Attagene CIS-FACTORIAL HepG2 Assay for human Liver X Receptor (LXR), DR4 submotif (AID 2282929); conditions: HepG2 Attagene DR4 cis-reporter, mRNA transcription; actives raise or lower the signal
In short: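 The endpoint is DR4-element-driven reporter transcripts after 24 h chemical exposure of transfected HepG2 cells. These were measured via RT-PCR and capillary electrophoresis, and gain or loss of signal was fitted relative to DMSO controls.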

Measured: AC50

Chain of CCAAT/enhancer-binding protein beta (Homo sapiens) (P17676 whole entry, looked up): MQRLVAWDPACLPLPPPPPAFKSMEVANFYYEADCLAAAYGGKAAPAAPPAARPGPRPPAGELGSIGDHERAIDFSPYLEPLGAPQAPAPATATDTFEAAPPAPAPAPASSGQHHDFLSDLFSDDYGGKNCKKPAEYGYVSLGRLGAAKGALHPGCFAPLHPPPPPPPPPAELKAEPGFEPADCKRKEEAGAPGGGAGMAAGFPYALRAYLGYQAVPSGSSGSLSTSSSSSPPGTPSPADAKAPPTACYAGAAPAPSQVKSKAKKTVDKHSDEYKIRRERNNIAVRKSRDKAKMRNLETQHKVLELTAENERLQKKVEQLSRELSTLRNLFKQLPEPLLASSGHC
Chain of Transcription factor E2F1 (Homo sapiens) (Q01094 whole entry, looked up): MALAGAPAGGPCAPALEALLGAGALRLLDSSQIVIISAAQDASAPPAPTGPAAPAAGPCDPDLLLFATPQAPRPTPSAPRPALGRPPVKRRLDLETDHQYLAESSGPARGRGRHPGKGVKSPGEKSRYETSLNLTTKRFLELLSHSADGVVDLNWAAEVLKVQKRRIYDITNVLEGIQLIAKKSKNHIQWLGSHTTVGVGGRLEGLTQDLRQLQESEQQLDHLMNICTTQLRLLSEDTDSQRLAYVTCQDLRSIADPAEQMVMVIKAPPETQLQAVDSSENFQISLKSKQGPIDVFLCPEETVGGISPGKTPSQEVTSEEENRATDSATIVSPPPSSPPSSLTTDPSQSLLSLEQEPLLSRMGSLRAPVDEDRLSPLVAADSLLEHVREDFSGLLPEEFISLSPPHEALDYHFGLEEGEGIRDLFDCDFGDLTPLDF
Chain of Aryl hydrocarbon receptor (Homo sapiens) (P35869 whole entry, looked up): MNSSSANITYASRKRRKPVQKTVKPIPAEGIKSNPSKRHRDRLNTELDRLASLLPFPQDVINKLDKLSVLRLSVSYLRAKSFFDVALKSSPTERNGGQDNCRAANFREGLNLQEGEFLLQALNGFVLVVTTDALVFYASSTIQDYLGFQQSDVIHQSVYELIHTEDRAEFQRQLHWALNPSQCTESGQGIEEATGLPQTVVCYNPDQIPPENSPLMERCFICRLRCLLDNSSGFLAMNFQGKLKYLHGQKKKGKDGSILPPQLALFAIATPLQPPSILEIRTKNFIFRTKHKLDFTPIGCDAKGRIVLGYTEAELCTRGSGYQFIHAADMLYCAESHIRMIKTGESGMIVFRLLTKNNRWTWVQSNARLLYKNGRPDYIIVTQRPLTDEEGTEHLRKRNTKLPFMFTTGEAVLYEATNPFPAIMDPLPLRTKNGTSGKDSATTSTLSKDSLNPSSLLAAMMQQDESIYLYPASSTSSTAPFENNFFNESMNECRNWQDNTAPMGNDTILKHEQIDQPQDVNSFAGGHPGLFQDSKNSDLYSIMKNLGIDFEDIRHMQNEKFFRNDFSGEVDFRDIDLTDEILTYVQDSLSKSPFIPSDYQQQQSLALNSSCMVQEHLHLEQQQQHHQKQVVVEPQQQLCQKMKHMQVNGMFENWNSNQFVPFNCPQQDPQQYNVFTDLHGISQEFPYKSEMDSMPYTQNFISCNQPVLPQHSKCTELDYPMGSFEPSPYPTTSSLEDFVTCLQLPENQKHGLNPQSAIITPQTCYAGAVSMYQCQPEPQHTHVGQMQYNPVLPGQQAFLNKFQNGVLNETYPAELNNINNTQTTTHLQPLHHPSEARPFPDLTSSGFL
Chain of Retinoic acid receptor alpha (Homo sapiens) (P10276 whole entry, looked up): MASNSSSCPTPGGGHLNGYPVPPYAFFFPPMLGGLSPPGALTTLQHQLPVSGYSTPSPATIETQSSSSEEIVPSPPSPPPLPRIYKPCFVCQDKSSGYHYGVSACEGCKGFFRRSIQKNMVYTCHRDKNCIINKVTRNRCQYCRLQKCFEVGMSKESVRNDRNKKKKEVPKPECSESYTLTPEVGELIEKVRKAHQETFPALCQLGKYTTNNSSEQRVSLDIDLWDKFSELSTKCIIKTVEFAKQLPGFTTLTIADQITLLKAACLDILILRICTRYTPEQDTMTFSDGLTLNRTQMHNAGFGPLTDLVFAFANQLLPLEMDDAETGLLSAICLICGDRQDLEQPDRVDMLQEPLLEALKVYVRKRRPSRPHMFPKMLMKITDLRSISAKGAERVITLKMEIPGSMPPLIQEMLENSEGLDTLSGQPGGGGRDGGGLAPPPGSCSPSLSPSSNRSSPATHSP

CCOC(=O)O[C@H](C)OC(=O)c1ccc2c(c1)cc(C(=O)NC1CCN(C(C)C)CC1)n2Cc1cc(-c2ccc(Cl)s2)on1
active: [4] 94.5 µM | [5] 94.5 µM | [18] 42.2 µM
inactive: [1] | [2] | [3] | [6] | [7] | [8] | [9] | [10] | [11] | [12] | [13] | [14] | [15] | [16] | [17] | [19]

CCCCCc1ccc(N)cc1
inactive: [1] | [2] | [3] | [4] | [5] | [6] | [7] | [8] | [9] | [10] | [11] | [12] | [13] | [14] | [15] | [16] | [17] | [18] | [19]
active: [14] 65.5 µM | [15] 25.9 µM

CN(C[C@@H](CC[N+]12CCC(C3CCCCC3)(CC1)CC2)c1ccc(Cl)c(Cl)c1)C(=O)c1cc(C(F)(F)F)cc(C(F)(F)F)c1
active: [1] 31.8 µM | [3] 36.3 µM | [4] 28.4 µM | [5] 35.1 µM | [8] 26.7 µM
inactive: [6] | [7] | [9] | [10] | [11] | [12] | [13] | [20] | [14] | [15] | [16] | [17] | [18] | [19]

CCCOC(=O)c1cc(O)c(O)c(O)c1
inactive: [1] | [2] | [3] | [4] | [5] | [6] | [7] | [9] | [10] | [11] | [12] | [14] | [15] | [16] | [17] | [18]
active: [8] 38.8 µM | [13] 58.6 µM | [19] 169 µM

CCCCCCCC[Si](OCC)(OCC)OCC
active: [1] 19.8 µM | [3] 115 µM | [6] 100 µM | [8] 19.8 µM | [9] 41.2 µM | [11] 54.5 µM | [12] 65.7 µM | [13] 62.9 µM [middle of 4 runs] | [20] 126 µM [middle of 4 runs] | [15] 70.2 µM [middle of 4 runs] | [17] 159 µM | [18] 69.2 µM | [19] 153 µM
inactive: [2] | [4] | [5] | [7] | [10] | [11] | [12] | [14] | [16] | [17] | [18] | [19]

Cc1cc2c(cc1C(F)(F)F)N(C(=O)Nc1ccc(Oc3cccnc3C)nc1)CC2
inactive: [9] | [10] | [11] | [12] | [13] | [14] | [15] | [16] | [17] | [19]
active: [1] 22.2 µM | [3] 46.3 µM | [4] 38.4 µM | [5] 43 µM | [6] 20.1 µM | [7] 26.2 µM | [8] 27.8 µM | [18] 0.967 µM
